# Sampled rows, rich in hits. Any-hit rate of the full collection: about 7.3%.
# HCV inhibitor – HCV inhibition. Huh7.5.1 HCVcc-Cre infection, luciferase reporter, 44 h. Potency, µM (series often up to 41.8 µM), without a hit: at the top dose activity change, negative = inhibition, actives largely listed as inhibitors. 340,000 compounds, 3.4% hits. AID 651820; active means well fitted inhibition curve with a large enough effect; inconclusive means small, poorly fitted or top-dose-only effect, or another doubt; inactive means no such curve, though single readings can be large or run the other way; further: potency means the concentration at half of the fitted maximal effect
#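 Infectious HCV cell culture screen: compound-treated cells (1,000/well, pre-plated 4 h) are infected with HCVcc-Cre at roughly 0.5 moi and grown 44 h. Infection is quantified by luciferase signal after 15 min substrate incubation at room temperature.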
# HCMV antiviral – human cytomegalovirus inhibition; activity change, negative = inhibition, % at 57.5 µM; HFF cells, HCMV-luciferase reporter, 72 h; hits give low values; 410,000 compounds, 4.5% hits; in the data active means activity change below about -60%; inconclusive means no clear call, values can overlap the other calls; inactive means above about -39%
#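 Two compound doses tested in HFFs infected with HCMV-luciferase, MOI 1 PFU/cell, 72 h at 37C. Lysate luminescence read with OneGlo; data normalized against buffer-only and 10uM Salinomycin inhibitor controls.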
# FMDV inh – foot and mouth disease virus antiviral activity | AID 1159524 | 410,000 compounds, 1.2% hits | Potency, µM (top dose mostly 57.9 µM), for the others: at the highest dose activity change, negative = inhibition, most hits filed as inhibitors | FMDV antiviral cell-based qHTS; calls by dose curve; tested in HEK293T cells; further: read-out not given here; potency means the concentration at half of the fitted maximal effect; nearly all actives have a fitted effect of over 45% in size
# Vaccinia Venus – inhibitors of vaccinia virus (Venus reporter) | Vaccinia virus Venus reporter expression, fluorescence | Potency, µM (top dose mostly 36.5 µM), for inactives: at the highest dose activity change, negative = inhibition, hits mostly inhibitors | 330,000 compounds, 0.46% hits | AID 720580; calls by dose curve; tested in A549 cells; further: potency means the concentration at half of the fitted maximal effect; nearly all actives have a fitted effect of over 30% in size
# VACV mCherry inh – inhibitors of vaccinia virus infection (mCherry reporter signal); Potency, µM (titrated, usually from 36.5 µM), without a hit: top-dose activity change, negative = inhibition, usual class: inhibitors; Vaccinia virus mCherry reporter infection, fluorescence; 310,000 compounds, 0.63% hits; calls by dose curve; tested in A549 cells; further: potency means the concentration at half of the fitted maximal effect; nearly all actives have a fitted effect of over 35% in size
# * marks the source's active call; other numbers are inactive results; i = inactive; ? = inconclusive; . = no result shown; ! = not confirmed by another sample; [ ] = remark or other dose. On the % scale 0 is the no-effect control and ±100 the full control effect.
SMILES,HCV inhibitor,HCMV antiviral,FMDV inh,Vaccinia Venus,VACV mCherry inh
CCOc1ccccc1CNC(=O)C1CCCN(c2nnc(C)c3c(C)n(-c4ccccc4)nc23)C1 (stereo unspecified),?,-107.2*,4.8%,?,?
CCN(Cc1nc(-c2ccc(OC)c(OC)c2)no1)S(=O)(=O)c1ccc(OC)cc1,.,1.2,?,-7.3%,-5.0%
O=C(Nc1c2c(nn1-c1ccc(Cl)cc1)CS(=O)(=O)C2)c1cccc(Cl)c1,.,-20.1,?,-12.4%,-11.3%
COc1ccc(C)cc1COC(=O)c1[nH]c(C)c(C(C)=O)c1C,?,-4.2,-12.9%,-6.9%,-1.9%
Cc1ccc2[nH]cc(C(=O)CN3CCN(C)CC3)c2c1,28.9%,16.6,13.1%,.,.
CCN(CC)S(=O)(=O)c1ccc(NC(=O)COc2c(OC)cccc2OC)cc1,?,-6.6,31.6µM*,.,.
Nc1nsc2ccccc12,11.2µM*,-72.5*,.,?,?
COc1ccc(-n2nc3c(N4CCC(C(=O)NCC(C)c5ccccc5)CC4)nnc(C)c3c2C)cc1 (stereo unspecified),11.2µM*,?,-24.5%,?,?
COc1cc(/C=N/NC(=O)c2ccc(N(C)S(=O)(=O)c3ccccc3)cc2)cc(OC)c1OC,?,-18.4,0.0%,-20.4%,-11.8%
C=C1CC2(OC1=O)c1ccccc1CCc1ccccc12,?,-97.4*,22.4µM*,14.1µM*,?
O=c1[nH]c2ccccc2n1C1CCN(C(c2nnnn2Cc2ccccc2)C2CC2)CC1 (stereo unspecified),.,?,-27.8%,-7.7%,-4.4%
Cc1nn(-c2ccc(F)cc2)c(Cl)c1/C=C/C(=O)OCC(=O)Nc1c(F)c(F)c(F)c(F)c1F,?,-71.2*,-16.7%,-1.3%,0.0%
COc1cc([N+](=O)[O-])c2ncccc2c1[N+](=O)[O-],.,.,-17.0%,13.1%,-3.4%
CC(C)Oc1ccc(CNC(=O)CCCn2c(=O)c3cccn3c3ccccc32)cc1,.,-10.8,-17.8%,-20.3%,-25.0%
CCOC(=O)[C@]12Cc3cc(Cl)ccc3[C@H]1N(Cc1ccccc1)C(=O)c1ccccc12,-12.9%[8.37 µM],-34.0,?,-2.1%,?
CCCOc1ccc(C2/C(=C(/O)c3ccc(F)cc3)C(=O)C(=O)N2CCCN(C)C)cc1 (stereo unspecified),12.9%,7.4,0.3%,-9.6%,-7.7%
c1ccc(-c2cc3c(N4CCCCC4)ncnc3s2)cc1,?,?,-20.8%,-5.1%,-7.1%
O=C(Nc1ccc2nc(-c3ccco3)c(-c3ccco3)nc2c1)N1CCN(c2ccccn2)CC1,7.94µM*,-24.1,?,-4.9%,i
CC1=CC(C)CC(C)OC(=O)CC(c2ccc(O)cc2)NC(=O)C(Cc2c(Br)[nH]c3ccccc23)N(C)C(=O)C(C)NC(=O)C(C)C1 (stereo unspecified),?,-97.7*,-26.9%,35.5µM*,31.6µM*
CCOC(=O)C1=C(C(=O)OCC)C2N(Cc3ccc(Br)cc3)c3ccccc3[C@@]23C[C@@H](C(=O)OC)N(S(=O)(=O)c2ccc(F)cc2)C3=N1 (stereo partly specified),.,16.4,.,.,.
O=C(NCCc1cccc(Cl)c1)c1ccc(OC2CCN(Cc3ccccn3)CC2)cc1,?,-71.0*,28.2µM*,.,.
COc1ccc(OC2CCN(S(=O)(=O)c3ccc(C(C)=O)cc3)CC2)cc1,12.6µM*,-63.2*,-21.5%,.,.
CC(=O)N(Cc1cccnc1)c1nc2ccc(F)cc2s1,.,-76.7*,-8.2%,-10.8%,-2.3%
O=c1c2sc3ccccc3c2n(Cc2ccccc2)c(=O)n1CCc1ccccc1,.,21.1,0.0%,-11.1%,-5.5%
COc1ccccc1N(C)C,.,.,.,-13.1%,i
SMILES,HCV inhibitor,HCMV antiviral,FMDV inh,Vaccinia Venus,VACV mCherry inh
COc1cc(-n2c(N)c(C(=O)NCc3ccco3)c3nc4ccccc4nc32)cc(OC)c1OC,-21.6%,-39.2,-12.8%,.,.
CCCCCCCCN(CCCCCCCC)c1ccc(/C=C/c2ccnc3ccccc23)cc1,.,.,.,17.4%,32.9%
CC(C)Oc1ccc(CNC(=O)c2ccc(CS(=O)c3cccc(Cl)c3)o2)cc1 (stereo unspecified),.,-26.0,-21.3%,-13.1%,-15.2%
Cc1ccc2nc(SC(Cc3cc(Cl)ccc3Cl)C(=O)O)[nH]c2c1 (stereo unspecified),.,33.0,-10.6%,-7.9%[7.34 µM],-2.2%[7.34 µM]
CCn1c(SCC(=O)N/N=C/c2ccc(C)o2)nnc1-c1ccc(C(C)(C)C)cc1,?,-11.2,31.6µM*,-17.6%,-19.4%
Cn1c(Cl)nc2c1c(=O)n(Cc1cccc(Br)c1)c(=O)n2C,12.6µM*,-16.1,-13.4%,.,.
O=C(c1ccc(Br)s1)N(Cc1cccnc1)c1nc2ccc(F)cc2s1,.,14.1,-5.2%,-13.3%,-0.7%
O=S(=O)(c1ccc(Oc2ccccc2)cc1)N1CCOCC1,?,-11.8,?,.,.
COc1ccc(C(=O)Nc2nnc(SCC(=O)Nc3ccc(NC(C)=O)cc3)s2)c(OC)c1,-12.1%,64.2,30.2%,.,.
CC(C)Cc1nc2oc3c(Cl)ncnc3c2c2c1CCC2,4.47µM*,-95.6*,0.8%,-3.3%,-4.3%
O=C(Cc1ccc(OCCc2ccccc2)cc1)NO,.,.,.,-8.4%,11.8%
O=C(Nc1nc(-c2ccccn2)cs1)c1cc2ccccc2o1,?,-39.3,4.9%,-3.6%,-11.5%
Cc1ccc(-c2nc(NC(=O)CSc3nc(C)nc4sc5c(c34)CCCC5)ns2)cc1,.,-11.8,5.1%,-8.0%,-9.3%
CCCc1nc(SCC(=O)c2ccccc2)c2c(=O)n(C)c(=O)n(C)c2n1,11.2µM*,?,?,-24.6%,-2.4%
CCOC(=O)[C@]12Cc3cc4c(cc3[C@H]1N(Cc1ccccc1)C(=O)c1ccccc12)OCO4,?,-18.5,-29.4%,?,11.2µM*!
O=[N+]([O-])c1ccc(N2CCN(Cc3ccncc3)CC2)cc1,0.4%,-89.5*,-17.9%,.,.
Clc1ccc(-c2ccc(C=Nc3ccc(N4CCOCC4)cc3)o2)cc1,16.5%,-61.8*,-7.0%,-4.3%,-11.1%
O=C(Cc1cccs1)Nc1c(C(=O)Nc2ccc(F)cc2)oc2ccccc12,.,11.2,0.0%,0.0%,-2.9%
Oc1ccc(Cl)cc1CN1CCOc2c(O)cc(-c3nc4ccccc4s3)cc2C1,.,.,-17.4%,-10.5%,-24.2%
CC(=O)N1CCc2cc(NC(=O)C3(C)CCN3Cc3ccccc3Cl)ccc21 (stereo unspecified),.,-78.5*,-2.9%,39.2%,?
CCOc1cccc(/C=N/N2CCN(c3ccc(Cl)cc3)CC2)c1O,?,-94.3*,?,.,.
Cc1ccc(C(=O)N2CCc3cc(CNS(=O)(=O)c4cccs4)ccc32)cc1,.,-38.7,-29.3%,-14.9%,-21.9%
CN(C)c1ccc(-c2cc(N(C)Cc3ccco3)ncn2)cc1,.,.,-24.8%,.,.
COc1ccc(NC(C)C(=O)Nc2cccc(S(=O)(=O)N3CCOCC3)c2)cc1OC (stereo unspecified),12.6µM*,?,?,.,.
NS(=O)(=O)c1ccc(N=Nc2c(-c3ccccc3)[nH]n(-c3nc(-c4ccccc4)cs3)c2=O)cc1,6.31µM*,-36.8,-20.0%,-17.9%,i
COc1ccc(Cn2c(N)c(C(=O)NCc3ccco3)c3nc4ccccc4nc32)cc1OC,7.08µM*,10.2,?,-29.8%,-26.9%
COCc1c(C(=O)NCC2CCCN(C)C2)cnn1-c1ncc2c(n1)-c1ccccc1CCC2 (stereo unspecified),.,.,5.8%,-10.4%,i
